High-throughput results (PubChem BioAssay)
The list is not random: actives were taken first. Their share in the collection is about 10%.
GLA inh pH 4.5 – alpha-galactosidase A (human) inhibition, pH 4.5 | P06280 | purified enzyme, 4-MU-alpha-Gal fluorescence, pH 4.5 | activity change, negative = inhibition, % at 105 µM | 230,000 tested, under 10 active
HPGD block – blocks human HPGD enzyme activity | purified HPGD, NADH fluorescence kinetic, PGE2 substrate | AID 894 | Potency, µM, most hits filed as inhibitors | hit rate 4.3% among 150,000; active means well fitted inhibition curve with a large enough effect, not every such curve was filed as active; inconclusive means small, poorly fitted or top-dose-only effect, or another doubt; inactive means no such curve, though single readings can be large or run the other way
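NADH formation kinetics: reaction with 30 uM PGE2 and 1 mM NAD+ (final), 20 nM enzyme, Tris-HCl pH 8 with Tween 20, after 15 min compound preincubation at room temperature. Fluorescence change, last versus first of five reads.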
PNC assembly inh – blocks assembly of the perinucleolar compartment | activity change (PNC), negative = inhibition, % at 10 µM | hit rate 3.1% among 140,000 | PC3M PTB-GFP, PNC prevalence imaging, 16 h; hits give low values;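 active means readout at or below -70, meaning at least 70% loss of cells showing the perinucleolar compartment, a nuclear body marking cancer cells; inconclusive means readout between -30 and a set limit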
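Read-out is percentage of cells bearing a perinucleolar compartment, from automated 20x imaging of fixed, Hoechst-stained PC3M PTB-GFP cells. Cells were seeded 4 h, then exposed 16 h to compound (23 nl of library stock) in duplicate plates.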
GLA spleen mod – alpha-galactosidase A (human) modulation. human spleen homogenate, 4MU-alpha-Gal fluorescence, 40 min. Potency, µM (top dose mostly 80 µM), actives largely listed as inhibitors. hit rate 0.008% among 240,000
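Inhibition or activation of alpha-galactosidase in human spleen homogenate is scored by 4-MU fluorescence after 40 min at 37C, pH 5.0, with 1 mM substrate. AC50s come from concentration-response fitted to the Hill equation.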
12-hLO inh – blocks human 12-lipoxygenase activity; hit rate 0.12% among 150,000; Potency, µM (series often up to 57.1 µM), most hits filed as inhibitors; AID 1452; purified 12-hLO, xylenol orange hydroperoxide absorbance; further: nearly all actives have a fitted effect of over 55% in size
Target sequence (P18054 whole entry, looked up): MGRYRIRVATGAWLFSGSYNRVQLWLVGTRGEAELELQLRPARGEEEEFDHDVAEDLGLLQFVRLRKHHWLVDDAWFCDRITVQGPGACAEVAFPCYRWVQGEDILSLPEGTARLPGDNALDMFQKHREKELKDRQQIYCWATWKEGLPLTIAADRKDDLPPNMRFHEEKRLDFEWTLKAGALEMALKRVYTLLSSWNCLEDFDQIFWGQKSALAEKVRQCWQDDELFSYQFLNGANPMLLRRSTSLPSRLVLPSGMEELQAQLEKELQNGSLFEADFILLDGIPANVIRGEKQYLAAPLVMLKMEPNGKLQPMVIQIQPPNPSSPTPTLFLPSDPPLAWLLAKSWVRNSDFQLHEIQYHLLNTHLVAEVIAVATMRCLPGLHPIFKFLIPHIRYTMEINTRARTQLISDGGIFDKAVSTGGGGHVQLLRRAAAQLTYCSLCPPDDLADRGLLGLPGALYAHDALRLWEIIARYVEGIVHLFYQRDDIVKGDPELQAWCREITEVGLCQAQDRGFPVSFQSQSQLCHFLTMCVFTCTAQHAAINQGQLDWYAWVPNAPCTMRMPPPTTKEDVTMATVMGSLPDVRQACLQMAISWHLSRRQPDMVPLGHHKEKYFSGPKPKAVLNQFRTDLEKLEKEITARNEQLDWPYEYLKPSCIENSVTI
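Purified human 12hLO (150 nM final) was preincubated with compounds for 15 min at room temperature in 25 mM Hepes pH 7.0, 0.01% Triton X-100, then reacted with 40 uM arachidonic acid for 30 min. Hydroperoxide was detected with ferrous iron/xylenol orange.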
ALDH1A1 inh – blocks purified human ALDH1A1 activity. Purified ALDH1A1, NADH fluorescence, propionaldehyde substrate. Potency, µM (doses to about 75.3 µM), actives largely listed as inhibitors. hit rate 7.3% among 220,000; active means well fitted inhibition curve with a large enough effect, not every such curve was filed as active; inconclusive means small, poorly fitted or top-dose-only effect, or another doubt; inactive means no such curve, though single readings can be large or run the other way
Numbers stand for hits; – = inactive; ? = inconclusive; · = no result given; [ ] = remark or other dose. Unless noted, the call rests on the fitted dose curve; in most records, active means well fitted curve in the direction sought with a large enough effect; inconclusive means small, poorly fitted or top-dose-only effect, or another doubt; inactive means no such curve, though single readings can be large; an effect the other way counts as inactive or inconclusive.

SMILES	GLA inh pH 4.5	HPGD block	PNC assembly inh	GLA spleen mod	12-hLO inh	ALDH1A1 inh
COc1ccc(Oc2nc3c(c(=O)n(C)c(=O)n3C)n2Cc2ccccc2)cc1	–	–	–	–	–	15.8µM
CCCc1nc2c(sc3nc4c(cc32)COC(C)(C)C4)c(=O)o1	–	·	·	–	·	?
O=C(Cn1nc2ccccc2n1)N/N=C/c1cc(Cl)cc([N+](=O)[O-])c1O	–	·	·	–	·	14µM
O=C(c1ccco1)N1CCC(n2nnc3ccccc32)CC1	–	–	–	–	–	25.1µM
COc1cc([N+](=O)[O-])ccc1NC(=O)CCCOc1cc(C)ccc1C	–	–	–	–	–	28.2µM
COc1cc([N+](=O)[O-])ccc1NC(=O)CCCOc1ccccc1	–	–	–	–	–	–
CCOC(=O)N1CCC(N2C(=O)c3ccccc3C2Nc2ccccc2)CC1 (centres undefined)	–	–	–	–	–	?
Cc1noc(C)c1-c1cc(NCc2cccs2)ncn1	·	·	·	–	·	–
N#C/C(=C/c1ccc(N2CCOCC2)o1)c1ccc(Cl)cc1	–	?	?	–	?	13µM
Cc1ccc(C(=O)c2ccc(N3CCOCC3)c(F)c2)cc1	–	28µM	–	–	–	?
Cc1csc(NC(=O)CS(=O)(=O)Cc2ccccc2)n1	–	·	·	–	·	–
Cc1ccc(C(=O)N/C(=C/c2ccco2)C(=O)NCC2CCCO2)cc1 (centres undefined)	–	–	?	–	–	?
CCN(CC)S(=O)(=O)c1ccc(NC(=O)c2cccs2)cc1	–	·	·	–	·	–
COc1cc([N+](=O)[O-])ccc1NC(=O)CSc1nccn1C	–	·	·	–	·	?
Cn1cccc1C(=O)N1CCC2(CCN(C(=O)Nc3cccc(F)c3)CC2)CC1	·	–	·	–	–	–
CCc1c(C)sc(NC(=S)Nc2cccnc2)c1C(=O)OC	–	·	·	–	·	9.5µM
CC(C)[C@@H](CC(=O)N[C@@H]1CCCC[C@H]1C(=O)N[C@H](CC(=O)N[C@@H](CCC(=O)O)CC(=O)O)Cc1ccccc1)NC(=O)C[C@H](Cc1ccccc1)NC(=O)[C@@H]1CCCC[C@H]1N	–	–	·	–	–	–
CN(C)CCC(=O)c1ccc2c(c1)OCO2	–	–	–	–	–	0.022µM
Cc1cc(C)nc(SCC(=O)N/N=C/c2cc(C)n(-c3ccccc3C)c2C)n1	–	–	–	–	–	10µM
COc1ccc(N2C(=O)N(Cc3cccc(F)c3)c3ccccc3S2(=O)=O)cc1	–	·	·	–	·	–
CCOc1cc(C)c(C(C)C)cc1S(=O)(=O)N1CCN(C)CC1	–	–	–	–	–	5.01µM
Cc1noc(C)c1C(=O)N1CCC[C@@]2(CCN(Cc3cc(C(F)(F)F)cc(C(F)(F)F)c3)C2)C1	·	–	·	–	–	–
CCCCCCSc1nnc2[nH]c(=O)cc(N)n12	–	11.2µM	–	–	–	–
CCc1cc2c(NCC3CCCO3)ncnc2s1 (centres undefined)	–	14µM	–	–	–	?
O=C(Nc1nc2ccccc2s1)c1cc(-c2ccco2)nc2ccccc12	–	?	–	–	–	?
SMILES	GLA inh pH 4.5	HPGD block	PNC assembly inh	GLA spleen mod	12-hLO inh	ALDH1A1 inh
CC(Sc1nnc(Nc2ccccc2)s1)C(=O)Nc1nc(-c2ccccc2)cs1 (centres undefined)	–	·	·	–	·	–
COc1ccc(C(=O)NC(=S)NCCc2ccccc2)cc1	–	·	·	–	·	14.1µM
O=C(NCCCO)c1ccc(CSc2nc3ccccc3[nH]2)cc1	–	·	·	–	·	–
CCN1CCN(C(c2cccs2)C(C)NS(=O)(=O)c2ccc(C)cc2)CC1 (centres undefined)	–	·	·	–	·	–
C/C(=N\NC(=O)c1ccccc1-n1cccc1)C1CC1	–	–	–	–	–	3.98µM
COc1ccc(Cl)cc1-n1c(N)c(C(N)=O)sc1=S	–	28µM	–	–	–	?
COc1ccc(N(C)S(=O)(=O)c2cccc(C(=O)NCc3ccc4c(c3)OCO4)c2)cc1	–	·	·	–	·	–
Cc1nn(C)c(Cl)c1C(=O)NCC(=O)Nc1ccc(C(C)C)cc1	–	·	·	–	·	–
COCCn1c(=O)c(-c2cc(F)cc(F)c2)nc2cnc(Nc3cccc(OC)c3)nc21	·	–	·	–	–	–
Cn1c(N)c(C(=O)COC(=O)c2ncc(Cl)c(Cl)c2Cl)c(=O)n(C)c1=O	–	·	·	–	·	–
Cc1cc(C(F)(F)F)nn1CC(=O)Nc1ccc(Br)c2cccnc12	–	–	-100	–	–	–
Cc1ccccc1C(=O)NC(=S)NCC1CCCO1 (centres undefined)	–	–	-105.5	–	–	–
c1coc(-c2nc(-c3ccco3)c(-c3ccco3)nc2-c2ccco2)c1	–	?	–	–	?	?
N#CC1=C(N)NC(SCc2ccc(Cl)cc2)=C(C#N)C12CCCCC2	–	–	–	–	–	13µM
C/C(=N/NC(=O)Cc1cccn1C)c1ccccc1	–	–	–	–	–	18µM
N#C/C(=C\c1ccc(N2CCCCC2)o1)C(N)=O	–	·	·	–	·	–
O=C1C2C3C=CC([C@@H]2C(=O)N1C1CCCCC1)[C@H]1C(=O)N(C2CCCCC2)C(=O)C31 (some centres undefined)	–	–	–	–	–	1.41µM
CCN(CC)/[N+]([O-])=N/Oc1cc(O/N=[N+](\[O-])N(C)C)c([N+](=O)[O-])cc1[N+](=O)[O-]	·	·	·	–	·	·
Cc1onc(-c2ccccc2Cl)c1C(=O)Nc1ccc(CN2CCCC2)cc1	–	–	?	–	–	–
Cn1c(=O)c2[nH]c(COCc3nc4c([nH]3)c(=O)n(C)c(=O)n4C)nc2n(C)c1=O	·	–	·	·	–[11.4 µM]	–[13.5 µM]
O=C(CCSc1ccccn1)c1ccccc1	–	·	·	–	·	0.25µM
C=C1CCN(C(CC(C)C)C(=O)NN2CCOCC2)S(=O)(=O)c2ccccc21 (centres undefined)	·	·	·	–	·	·
CC1(C)CC(=O)C2=C(C1)NC(SCC(=O)Nc1ccccc1)=C(C#N)C21CCCCC1	–	?	–	–	–	22µM
CCCOc1ccc(NCC(=O)Nc2ccc(C)cc2C)cc1	–	–	–	–	–	2.2µM
CCc1ccc2c(CN3CCc4ccccc43)cc(=O)oc2c1	–	·	–	–	–	?
SMILES	GLA inh pH 4.5	HPGD block	PNC assembly inh	GLA spleen mod	12-hLO inh	ALDH1A1 inh
COc1cc(C2c3c(oc4ccccc4c3=O)C(=O)N2Cc2ccncc2)ccc1O (centres undefined)	–	–	–	–	–	25µM
COc1ccccc1-c1cc(=O)c2cccc(OC)c2o1	–	?	·	–	–	?
CC(=O)N[C@@H](C=O)[C@@H](O)[C@H](O)[C@H](O)CO	–	–	·	–	–[0.00818 µM]	–
COc1cc2c(cc1OC)CN(C(=S)NC(=O)c1ccccc1)CC2	–	·	·	–	·	–
COC(=O)[C@H](Cc1ccccc1)NC(=O)O[C@@H]1C(=O)c2cc(OC)ccc2O[C@H]1c1cccc(OC)c1	–	–	·	–	·	20µM
CCN1C=C(C(=O)OC)C(c2cccc(C)c2)C(C(=O)OC)=C1	?	?	-80	?	–	?
CCN(CC)S(=O)(=O)c1ccc2c(c1)nc(SC(C)C(N)=O)n2-c1ccc(OC)cc1 (centres undefined)	–	–	?	–	–	16µM
CCOc1ccccc1-n1c(N)c(C(N)=O)sc1=S	–	–	–	–	–	?
COc1ccccc1CNC(=O)C1CCC(CNc2c(N3CCC(C)CC3)c(=O)c2=O)CC1 (centres undefined)	–	·	·	–	·	·
